The source of these data is PubChem BioAssay.

“And” between values parts separate entries of the source, which are not always exact repeats. Equal entries are not always repeated. Results filed as inconclusive are left out. Some compounds were tested as several samples or in several runs, with calls that do not always agree. The source made the active and inactive calls. Cut-off read from the data, not from the text of the source, unless noted: active = inhibition above about 80%; inactive = the rest.

A short description of test [1]: SU-DIPG-VI glioma cell viability, MIPE4.0 library, CellTiter-Glo luminescence, qHTS (AID 1347066; cut-off not given, nearly all actives have AC50 up to about 30 µM;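 note: cells exposed to compound for 48 hours before readout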). The note with it: CellTiter-Glo ATP luminescence. In general terms: Cellular ATP, detected with luciferase, serves as a proxy for viable cell number.
Test [2] in a line: SU-DIPG-XXV glioma cell viability, MIPE5.0 library, qHTS (AID 1347068; cut-off not given, nearly all actives have IC50 up to about 30 µM). Background: In qHTS, concentration-response curves come from the screen itself.
The nature of test [3]: sensitizers of A549 cells to miR-34 induction, primary screen, imaging, A549 dox-inducible miR-34, nuclei and caspase counts (AID 1347080;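 active = compounds whose cell count with miR-34 switched on is under 0.7 times the count with it off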). The conditions noted are these: A549 miR-34 inducible, Hoechst nuclei count, 48 h.
Test [4] can be described thus: survival rescue of mitochondrial mutant cells in low glucose, primary screen, MELAS cybrids, Rieske KO mouse fibroblasts, CellTiter-Glo (AID 1508586;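 active = mean z-score across replicates of 1.96 or higher in either the MELAS or the Rieske mutant cell line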;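 note: z relative to plate mean and SD of compound and empty wells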).
In test [5] the target is NAD(+) hydrolase SARM1 (Homo sapiens) (UniProt Q6SZW1). The test is described as follows: SARM1 TIR NADase inhibitors, cell lysate, NAD-Glo luminescence (AID 1508614;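 active = compound whose remaining NAD level is above about 45 nM, limit read from the data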;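 note: higher remaining NAD means stronger inhibition of SARM1 NADase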). The conditions noted are these: SAM-TIR HEK293T lysate NADase, at 1 µM, stronger effect = higher value.
The target in test [6] is Mitogen-activated protein kinase 7 (Homo sapiens) (UniProt Q13164). The test is described as follows: ERK5 transactivation activators in reporter cells, primary screen, cell-based, HTS (AID 1508626;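 active = luciferase signal above three times the same-plate solvent-only control wells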;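 note: luciferase driven by Gal4-ERK5 fusion binding five Gal4 sites before minimal TATA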). The conditions noted are these: HeLa Gal4-ERK5 transactivation, 18 h, at 5 µM, stronger effect = higher value.
Test [7] in a line: inhibitors of Cryptococcus chitosan production, flow cytometry, Cibacron Brilliant Red staining (AID 1347148; call rule not given here;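 note: compound exposure lasted three days at 37 degrees C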). The note with it: Cryptococcus neoformans chitosan, stronger effect = lower value; at 10 µM unless noted.
Test [8] can be described thus: phospholipid biosynthesis inhibitors in animal cells, primary screen, cell-based, LOPAC library, screen 4 (AID 1347384; call rule not given here). The note with it: phospholipid biosynthesis inhibition screen, at 10 µM.
A short description of test [9]: viability rescue of complex I mutant cybrids, primary screen, cell-based, galactose medium, ATP luminescence (AID 1645843;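 active = z-score of at least 1.8 in each of two replicates, scored against plate mean and spread of sample wells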;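 note: positive z means more ATP and so rescue of galactose-driven cybrid death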). The conditions noted are these: complex I mutant cybrid cells, 72 h, stronger effect = higher value.
Test [10] is described as follows: LFS_MB_P medulloblastoma growth inhibition, cell-based, chromothripsis tumors, cisplatin or BGB combos (AID 1671449).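 Note: cells exposed for 96 hours; 0% = vehicle DMSO and 100% = killing by high DMSO.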 The conditions noted are these: LFS_MB_P medulloblastoma cells.
The nature of test [11]: HDN33 neuroblastoma growth inhibition, cell-based, chromothripsis tumors, cisplatin or BGB combos (AID 1671450).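 Note: cells exposed to compound for four days; 0% = vehicle DMSO and 100% = cell killing by high DMSO.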 The note with it: HDN33 neuroblastoma cells, stronger effect = higher value.
Test [12] in a line: ICB984 medulloblastoma cell growth inhibition, synergistic combos for chromothripsis tumors, cisplatin or BGB combos (AID 1671451; call rule not given here;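 note: cells exposed for 96 hours before readout; 0% = vehicle DMSO and 100% = killing by high DMSO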). The conditions noted are these: ICB984 medulloblastoma cells, drug combinations, stronger effect = higher value.
Test [13] in a line: LFS_MB_1R medulloblastoma cell growth inhibition, synergistic combos for chromothripsis tumors, cisplatin or BGB combos (AID 1671452).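 Note: cells exposed for 96 hours before readout.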 The note with it: LFS_MB_1R medulloblastoma cells, stronger effect = higher value.
The nature of test [14]: HTB85 osteosarcoma cell growth inhibition, synergistic combos for chromothripsis tumors, BGB or cisplatin IC20 combos (AID 1671453).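 Note: cells exposed for 96 hours before readout; 0% = vehicle DMSO and 100% = high DMSO killing control.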 The note with it: HTB85 osteosarcoma cells, drug combinations, stronger effect = higher value.
Test [15] can be described thus: CRL2098 osteosarcoma cell growth inhibition, synergistic combos for chromothripsis tumors, BGB or cisplatin IC20 combos (AID 1671454).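 Note: cells exposed for 96 h before readout; 0% = vehicle DMSO and 100% = killing by high DMSO.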 The conditions noted are these: CRL2098 osteosarcoma cells, drug combinations, stronger effect = higher value.
Test [16] can be described thus: HD-MB03 medulloblastoma cell growth inhibition, synergistic combos for chromothripsis tumors, BGB or cisplatin IC20 combos (AID 1671455; in the data active = inhibition above about 83%;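 note: 0% = vehicle DMSO and 100% = high DMSO as cytotoxic control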). The conditions noted are these: HD-MB03 medulloblastoma cells, stronger effect = higher value.
The mark [17] stands for this setting: stronger effect = lower value, cell number ratio, induced over uninduced.
The mark [18] stands for this setting: measured here: relative caspase fold change +Dox/-Dox.
[19] abbreviates: measured here: total cells with miR-34 induction, stronger effect = lower value.
Setting [20] is: measured here: total cells without miR-34 induction.
Where [21] appears, read: MELAS cybrid survival, CellTiter-Glo 48 h, stronger effect = higher value.
Setting [22] is: Rieske KO mouse fibroblast survival, CellTiter-Glo 72 h.
[23] abbreviates: measured here: combination with BGB IC40, at 0.05 µM.

NAD(+) hydrolase SARM1 (Homo sapiens), sequence (Q6SZW1 whole entry, looked up, the tested form may be a part): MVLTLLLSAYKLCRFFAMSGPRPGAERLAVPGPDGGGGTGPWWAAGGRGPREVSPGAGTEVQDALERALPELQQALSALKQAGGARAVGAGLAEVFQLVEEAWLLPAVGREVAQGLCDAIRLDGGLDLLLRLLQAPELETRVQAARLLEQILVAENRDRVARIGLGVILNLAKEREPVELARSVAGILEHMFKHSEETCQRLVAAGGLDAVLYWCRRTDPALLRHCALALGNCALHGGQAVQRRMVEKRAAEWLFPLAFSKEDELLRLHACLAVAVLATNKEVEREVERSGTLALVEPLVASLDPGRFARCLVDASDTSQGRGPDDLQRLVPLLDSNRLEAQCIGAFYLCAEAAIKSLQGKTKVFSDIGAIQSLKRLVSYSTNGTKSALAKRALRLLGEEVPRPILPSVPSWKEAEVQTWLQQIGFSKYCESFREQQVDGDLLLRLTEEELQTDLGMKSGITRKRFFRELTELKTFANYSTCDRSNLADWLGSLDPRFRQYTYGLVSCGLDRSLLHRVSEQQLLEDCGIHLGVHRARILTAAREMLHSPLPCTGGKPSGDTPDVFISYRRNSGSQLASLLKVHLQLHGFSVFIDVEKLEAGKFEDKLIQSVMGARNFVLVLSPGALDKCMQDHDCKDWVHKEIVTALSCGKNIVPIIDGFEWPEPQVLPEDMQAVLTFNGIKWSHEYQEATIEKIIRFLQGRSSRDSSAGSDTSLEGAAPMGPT
Mitogen-activated protein kinase 7 (Homo sapiens), sequence (Q13164 whole entry, looked up, the tested form may be a part): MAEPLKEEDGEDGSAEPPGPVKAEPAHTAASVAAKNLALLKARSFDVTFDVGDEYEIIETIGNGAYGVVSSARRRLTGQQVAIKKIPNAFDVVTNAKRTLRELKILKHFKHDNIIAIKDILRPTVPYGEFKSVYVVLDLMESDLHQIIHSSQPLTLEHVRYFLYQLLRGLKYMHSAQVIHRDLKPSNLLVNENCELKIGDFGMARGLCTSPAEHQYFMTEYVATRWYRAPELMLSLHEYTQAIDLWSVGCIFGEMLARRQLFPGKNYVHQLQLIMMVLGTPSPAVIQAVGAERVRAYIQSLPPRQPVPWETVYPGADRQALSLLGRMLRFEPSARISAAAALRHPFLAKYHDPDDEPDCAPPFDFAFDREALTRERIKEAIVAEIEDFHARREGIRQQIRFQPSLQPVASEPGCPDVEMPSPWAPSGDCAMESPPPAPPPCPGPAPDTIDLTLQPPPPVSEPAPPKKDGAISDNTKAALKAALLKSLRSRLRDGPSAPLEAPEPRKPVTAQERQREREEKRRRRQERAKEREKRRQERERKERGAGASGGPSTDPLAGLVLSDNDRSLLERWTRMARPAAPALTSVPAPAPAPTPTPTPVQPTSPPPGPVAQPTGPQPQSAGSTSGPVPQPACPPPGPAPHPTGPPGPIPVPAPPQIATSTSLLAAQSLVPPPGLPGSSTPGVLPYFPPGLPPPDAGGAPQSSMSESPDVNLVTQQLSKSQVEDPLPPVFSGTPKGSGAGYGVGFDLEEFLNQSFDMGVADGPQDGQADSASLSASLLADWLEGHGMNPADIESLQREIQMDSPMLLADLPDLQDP

As for `Cc1cccc(N(C)C(=S)Oc2ccc3ccccc3c2)c1`, the compound was classed as inactive in test [1] and in test [2]. Moreover, the fold change in [3] (setting [17]) was 0.98 (inactive) and 0.897 (inactive) and 0.793 (inactive); in test [3] (setting [18]), 1.24 and 1.29 and 1.54. The cell count was 8090 and 8100 and 9280 in test [3] (setting [19]); 8260 and 9020 and 11700 in test [3] (setting [20]). Further, the z-score in test [4] (setting [21]) was -0.305 (inactive) and 0.185 (inactive); in test [4] (setting [22]) it was 0.765 and 0.376. For the same compound, the remaining NAD in [5] was 10 nM (inactive). Moreover, the luciferase signal in [6] was 112 AU (inactive).
Consider `COc1cc([C@H]2Oc3cc([C@H]4Oc5cc(O)cc(O)c5C(=O)[C@@H]4O)ccc3O[C@@H]2CO)ccc1O`, for which the compound was called inactive in [1] and in [2]. In addition, the luciferase signal in test [6] is 64 AU (inactive).
In general, inhibition refers to the change of the read-out against control, counted positive when it falls. In the case of `O=c1c(-c2ccc(O)cc2)coc2cc(O)cc(O)c12`, the result in test [1] and in [8] was inactive. Moreover, in test [7], the fold fluorescence was 4.75 [at 185 µM] (inactive). Also, the z-score in test [4] (setting [21]) was -0.427 (inactive); in test [4] (setting [22]), 0.508; in [9], 1.99 (active) and 1.98 (inactive). For the same compound, the luciferase signal in [6] is 276 AU (active). The inhibition in test [10] (at 0.5 µM, stronger effect = higher value) was -9.97% (inactive) and -4.89% (inactive); in test [10] (measured here: combination with BGB IC20, at 0.005 µM), -17.8% and -1.45%; in [10] (measured here: combination with BGB IC40, at 0.005 µM), -18% and -3.22%; in [10] (setting [23]) it was -25.1% and -11.9%; in test [10] (measured here: combination with cisplatin, at 0.5 µM, stronger effect = higher value), -5.93% and -18.3%; in test [10] (measured here: combination with cisplatin, at 5 µM, stronger effect = higher value) it was 8.08% and 3.66%. The inhibition in test [11] (BGB combo, at 5 µM) is -47.6% and 34.9%; in test [11] (at 0.5 µM), -42.8% (inactive) and -12.6% (inactive); in test [11] (cisplatin combo, at 5 µM), -40% and 3.53%; in test [11] (measured here: with BGB IC20 combination, at 0.5 µM) it was -43.9% and -15.8%; in [11] (measured here: with cisplatin IC20 combination, at 0.5 µM), -42.3% and -4.37%; in [11] (single agent, at 5 µM), -15.6% and 2.01%. The inhibition in test [12] (BGB IC20 combo, at 0.005 µM) was 8.8% and -0.198%; in [12] (BGB IC40 combo, at 0.005 µM), -22.1% and -29.4%; in [12] (BGB IC40 combo, at 0.05 µM), -7.4% and -6.46%; in test [12] (at 0.5 µM), -34.3% (inactive) and -16.8% (inactive); in [12] (cisplatin combo, at 0.05 µM) it was -11.3% and -9.44%; in [12] (cisplatin combo, at 0.5 µM) it was -39.9% and -21.8%. Further, the inhibition in test [12] (cisplatin combo, at 5 µM) was -72.1% and -7.73%; in test [12] (measured here: 5 uM single agent, at 5 µM), -9.66% and -12.4%; in test [13] (at 0.5 µM), -22.6% (inactive) and -10.7% (inactive); in test [13] (setting [23]), -45.5% and -14.8%; in test [13] (measured here: combination with cisplatin, at 0.5 µM), -45.5% and -6.51%; in test [13] (measured here: combination with cisplatin, at 5 µM) it was -62.6% and -7.84%. The inhibition in [14] (at 0.5 µM) was -23.1% (inactive) and -8.31% (inactive); in test [14] (measured here: with BGB IC20, at 0.5 µM), -24.9% and -17.6%; in test [14] (measured here: with BGB IC20, at 5 µM) it was -18.6% and -5.83%; in test [14] (measured here: with cisplatin IC20, at 0.5 µM) it was -32.2% and -12.6%; in test [14] (measured here: with cisplatin IC20, at 5 µM), -33.6% and -5.76%; in [14] (single agent, at 5 µM), -0.415% and -6.72%. The inhibition in test [15] (at 0.5 µM) is -89.3% (inactive) and -22.4% (inactive); in [15] (measured here: combination with BGB at IC20, at 0.5 µM), -68.7% and -13.6%; in test [15] (measured here: combination with cisplatin at IC20, at 0.5 µM) it was -148% and -31.4%; in test [16] (at 0.5 µM) it was -19.5% (inactive) and -5.86% (inactive); in test [16] (measured here: combo with BGB at IC20, at 0.5 µM), -19.9% and -0.815%; in test [16] (measured here: combo with cisplatin at IC20, at 0.5 µM), -26.5% and -4.16%.
As for `Cc1onc(-c2ccccc2Cl)c1C(=O)N[C@@H]1C(=O)N2[C@@H]1SC(C)(C)[C@@H]2C(=O)O`, the call in [1] was inactive. Moreover, the fold change in [3] (setting [17]) was 0.913 (inactive) and 0.866 (inactive); in [3] (setting [18]), 1.38 and 0.839. The cell count in test [3] (setting [19]) is 8800 and 10900; in test [3] (setting [20]), 9640 and 12500. The z-score was 1.06 (inactive) in [4] (setting [21]) and 0.283 in test [4] (setting [22]). The remaining NAD in test [5] is 10 nM (inactive). The luciferase signal in [6] is 24 AU (inactive).
Turning to `O=C(O)c1cccnc1Nc1cccc(C(F)(F)F)c1`, the result in test [1] and in [8] was inactive. In addition, in test [7], the fold fluorescence was 3.63 [at 177.2 µM] (inactive). Moreover, the z-score in test [4] (setting [21]) was -0.334 (inactive) and -0.267 (inactive) and 0.0798 (inactive); in [4] (setting [22]), -0.307 and -0.187 and -0.378; in test [9], -0.15 (inactive) and 0.22 (inactive). Also, the remaining NAD in [5] was 10 nM (inactive). For the same compound, the luciferase signal in test [6] is 60 AU (inactive).
